Screening results deposited in PubChem by National Center for Advancing Translational Sciences (NCATS).
A selection: hits, their analogues and other compounds. The true share with any hit is near 0.95%.
TbPYK inhibitor: inhibitors of Trypanosoma brucei pyruvate kinase | TbPYK enzyme, Kinase-Glo Plus ATP luminescence, 45 min | Potency, µM (doses to about 76.8 µM), for inactives: top-dose activity, negative = inhibition, hits mostly inhibitors | 410,000 tested, 0.12% active | AID 624173; note: nearly all actives have a fitted effect of over 50% in size
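In this concentration-response screen, enzyme-free wells defined baseline while DMSO plates tracked drift. Each reaction combined TbPYK, substrate, compound and 130 uM ADP for 45 min at room temperature. Kinase-Glo Plus luminescence gave the signal.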
LmPK inh: inhibitors of Leishmania mexicana pyruvate kinase; 290,000 tested, 0.37% active; Potency, µM (top dose mostly 57.5 µM), for the others: at the top dose activity change, negative = inhibition, most hits filed as inhibitors; purified LmPK, Kinase-Glo ATP luminescence, 1 h; Q27686
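Pyruvate kinase activity monitored as ATP production (luciferase luminescence). Conditions: 0.1 nM enzyme, 0.5 mM PEP, 0.1 mM ADP, 1 h, RT; normalized against uninhibited and no-enzyme wells.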
Giardia FBPA inh-1: Giardia lamblia aldolase inhibition; A8B2U2; purified Giardia FBPA; Potency, µM (series often up to 59.6 µM), for inactives: at the top dose activity, negative = inhibition, actives largely listed as inhibitors; 290,000 tested, 0.71% active; note: nearly all actives have a fitted effect of over 55% in size
Target sequence (A8B2U2 whole entry, looked up): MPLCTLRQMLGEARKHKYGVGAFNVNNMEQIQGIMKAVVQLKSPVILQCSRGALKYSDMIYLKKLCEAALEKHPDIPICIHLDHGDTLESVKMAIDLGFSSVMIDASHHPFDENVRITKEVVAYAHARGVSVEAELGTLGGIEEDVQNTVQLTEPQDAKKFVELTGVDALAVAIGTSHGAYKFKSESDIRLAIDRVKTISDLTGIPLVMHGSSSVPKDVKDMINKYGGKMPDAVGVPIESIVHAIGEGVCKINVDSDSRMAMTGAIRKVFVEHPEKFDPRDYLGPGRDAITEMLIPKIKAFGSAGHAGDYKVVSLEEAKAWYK
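40 nM FBPA preincubated 10 min at RT with compound (up to 57.5 uM final), then substrate plus GAPDH/TPI/NAD/arsenate coupling and diaphorase/resazurin added. Fluorescence read after 20 min at RT, 525/598 nm.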
RE007 growth inh: less growth of the S. pombe RE007 Vpr strain; Potency, µM (titrated, usually from 92.2 µM), for inactives: top-dose activity change, negative = less growth, actives largely listed as inhibitors; AID 651644; S. pombe RE007 Vpr strain, BacTiter-Glo ATP luminescence, 24 h; 360,000 tested, 0.21% active; active = well fitted falling curve with a large enough effect; inconclusive = small, poorly fitted or top-dose-only effect; inactive = no such curve, though single readings can be large or run the other way; note: nearly all actives have a fitted effect of over 50% in size
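Fission yeast strain RE007, carrying one chromosomally integrated HIV-1 vpr copy, was seeded at OD 0.01 in PMG+AL medium with 23 nL pinned compound. After 24 h at 30 °C and 99% humidity, viability was read by BacTiter-Glo luminescence.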
Giardia growth: blocks growth of Giardia lamblia trophozoites | shares compounds with Giardia FBPA inh-1 | Giardia lamblia trophozoite growth inhibition | Potency, µM (series often up to 57.5 µM), for inactives: at the highest dose activity change, negative = inhibition, usual class: inhibitors | 1,500 tested, 5% active | AID 2785;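 note: trophozoites exposed to compound for 48 h at 37 °C; nearly all actives have a fitted effect of over 70% in size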
Mammal cell tox: toxic to mammalian cells in Giardia aldolase counter-screen | Potency, µM (doses to about 57.5 µM), inactives show at the top dose viability change, negative = toxicity, most hits filed as inhibitors | shares compounds with Giardia FBPA inh-1 | 1,500 tested, 4% active | AID 2786 | mammalian cell viability counter-screen, qHTS;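 note: Chinese hamster ovary cells used as mammalian cytotoxicity surrogate; viability measured as cellular ATP by luminescence; compound exposure lasted 48 h before reading; nearly all actives have a fitted effect of over 60% in size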
Giardia FBPA inh-2: confirmation of Giardia fructose-bisphosphate aldolase inhibitors | shares compounds with Giardia FBPA inh-1 | purified Giardia aldolase enzyme activity, qHTS | Potency, µM (titrated, usually from 57.5 µM), without a hit: top-dose activity change, negative = inhibition, actives largely listed as inhibitors | 1,500 tested, 5% active | AID 2787; note: nearly all actives have a fitted effect of over 45% in size
Rabbit aldolase: rabbit FBP aldolase inhibition by Giardia aldolase hits. shares compounds with Giardia FBPA inh-1. Rabbit muscle FBPA enzyme inhibition, selectivity counter-screen. Potency, µM (highest dose often 57.5 µM), for inactives: at the top dose activity, negative = inhibition, actives largely listed as inhibitors. 1,500 tested, 4% active. AID 2794; note: nearly all actives have a fitted effect of over 60% in size
Target sequence (P00883 whole entry, looked up): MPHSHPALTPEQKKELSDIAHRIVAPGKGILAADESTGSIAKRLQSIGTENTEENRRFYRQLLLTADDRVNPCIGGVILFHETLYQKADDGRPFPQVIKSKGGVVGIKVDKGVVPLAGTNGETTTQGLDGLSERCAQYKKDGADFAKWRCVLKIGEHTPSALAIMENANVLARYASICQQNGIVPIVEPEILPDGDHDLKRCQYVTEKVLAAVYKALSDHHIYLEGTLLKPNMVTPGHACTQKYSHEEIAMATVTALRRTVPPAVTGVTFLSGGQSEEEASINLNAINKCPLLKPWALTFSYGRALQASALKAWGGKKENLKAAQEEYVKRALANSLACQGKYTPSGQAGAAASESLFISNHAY
GAPDH counter: counter-screen for Giardia aldolase inhibitors: GAPDH coupling enzyme. shares compounds with Giardia FBPA inh-1. GAPDH coupling enzyme counterscreen, biochemical, qHTS. Potency, µM (top dose mostly 57.5 µM), for the others: at the highest dose activity change, negative = inhibition, usual class: inhibitors. 1,500 tested, 6% active. AID 2795; note: nearly all actives have a fitted effect of over 55% in size
Starred values were filed as active, the others as inactive; [ ] = dose if it differs, or a comment. Unless noted, calls come from the whole dose curve; as a rule, active = well fitted curve in the direction sought with a large enough effect; inconclusive = small, poorly fitted or top-dose-only effect, or another doubt; inactive = no such curve, though single readings can be large; an effect the other way counts as inactive or inconclusive. % is set by controls: 0 for no effect and ±100 for the full control effect; potency is the fitted concentration of half-maximal effect.

`Cc1ccc(C(=O)Nc2nc(-c3ccccn3)cs2)o1` gave TbPYK inhibitor -27.3%, LmPK inh -4.9%, Giardia FBPA inh-1 12.6µM*, RE007 growth inh -21.8%, Giardia growth inconclusive, Mammal cell tox inconclusive, Giardia FBPA inh-2 9.4%, Rabbit aldolase -13.6% and GAPDH counter -16.2%.
For O=C(O)c1cccc2c1C(=O)c1cc([N+](=O)[O-])cc([N+](=O)[O-])c1-2 the results were TbPYK inhibitor -8.9% and RE007 growth inh -8.8%.
For Cn1c(=O)c2nc3ccc(NC(=O)C(F)(F)F)cc3nc2n(C)c1=O the results were TbPYK inhibitor 4.2%.
Screening CC(=O)Nc1ccc2c(c1)CCc1ccccc1-2 returned TbPYK inhibitor 0.0%, LmPK inh -1.3%, Giardia FBPA inh-1 -1.8% and RE007 growth inh -18.1%.
Screening CCOC(=O)c1sc2nc(CSc3ccccc3)nc(N3CCCN(C)CC3)c2c1C returned TbPYK inhibitor -18.1%, LmPK inh -3.8%, Giardia FBPA inh-1 19.9µM*, RE007 growth inh -3.2%, Giardia growth -17.7%, Mammal cell tox -17.0%, Giardia FBPA inh-2 4.1%, Rabbit aldolase -1.2% and GAPDH counter 5.9%.
For CCNC(=S)NS(=O)(=O)c1ccc(F)cc1 the results were TbPYK inhibitor -0.5%, LmPK inh 0.0%, Giardia FBPA inh-1 inconclusive, RE007 growth inh inconclusive, Giardia growth 3.7%[38.3 µM], Mammal cell tox 2.5%, Giardia FBPA inh-2 4.3%, Rabbit aldolase -0.9% and GAPDH counter 2.4%.
`CCn1c(SCC(=O)c2ccc(O)c(O)c2)nnc1-c1ccccc1` gave TbPYK inhibitor 4.7%, LmPK inh -2.9%, Giardia FBPA inh-1 2.23µM*, RE007 growth inh 17.6%, Giardia growth -20.0%, Mammal cell tox -15.0%, Giardia FBPA inh-2 -26.6%, Rabbit aldolase -28.9% and GAPDH counter -0.7%.
Screening S=c1nc[nH]c2nc[nH]c12 returned TbPYK inhibitor -11.4%, LmPK inh -4.5%, Giardia FBPA inh-1 7.94µM*, RE007 growth inh 8.2%[18.4 µM], Giardia growth 17.3%[38.3 µM], Mammal cell tox 7.94µM*, Giardia FBPA inh-2 inconclusive, Rabbit aldolase 5.2% and GAPDH counter -5.8%.
Screening CCN1CCN(C(=S)c2ccc(O)cc2)CC1 returned TbPYK inhibitor inconclusive, LmPK inh -13.6%, Giardia FBPA inh-1 8.89µM*, RE007 growth inh -7.5%, Giardia growth 12.2%[38.3 µM], Mammal cell tox -18.9%, Giardia FBPA inh-2 -16.1%, Rabbit aldolase -27.1% and GAPDH counter -9.2%.
Screening NNc1nc2c(-c3ccc(Cl)cc3)nnn2c2ccccc12 returned TbPYK inhibitor 2.7%, LmPK inh -11.7%, Giardia FBPA inh-1 14.1µM*, RE007 growth inh -4.2%, Giardia growth inconclusive, Mammal cell tox inconclusive, Giardia FBPA inh-2 -14.1%, Rabbit aldolase -18.8% and GAPDH counter -12.9%.
For CC(=O)Nc1ccc2nc3c(=O)n(C)c(=O)n(C)c3nc2c1 the results were TbPYK inhibitor -9.3%, LmPK inh 4.1%, Giardia FBPA inh-1 17.7µM*, RE007 growth inh -17.7%, Giardia growth 12.6%, Mammal cell tox -21.9%, Giardia FBPA inh-2 inconclusive, Rabbit aldolase inconclusive and GAPDH counter 39.8µM*.
`NC(=O)CCCCC1CCSS1` (stereo unspecified) gave TbPYK inhibitor 2.3%.
COc1ccc(-c2ccnc3cc(C(=O)O)nn23)cc1 was read as TbPYK inhibitor 1.8%, LmPK inh 4.8%, Giardia FBPA inh-1 17.7µM*, RE007 growth inh inconclusive, Giardia growth 47.1%, Mammal cell tox 23.1%, Giardia FBPA inh-2 4.4%, Rabbit aldolase -0.4% and GAPDH counter 7.2%.
`Cc1ccc(N2C(=O)C3C4C=CC(CC4)C3C2=O)cc1[N+](=O)[O-]` (stereo unspecified) gave TbPYK inhibitor 1.2%, LmPK inh 35.7%, Giardia FBPA inh-1 -4.3% and RE007 growth inh -10.9%.
For CCOc1cc(C(=O)NC(=S)Nn2cnnc2)cc(OCC)c1OCC the results were TbPYK inhibitor 1.6%, LmPK inh 0.0%, Giardia FBPA inh-1 15.8µM*, RE007 growth inh 7.2%, Giardia growth inconclusive, Mammal cell tox 3.1%, Giardia FBPA inh-2 2.5%, Rabbit aldolase 14.5% and GAPDH counter -8.3%.
CCCn1nnc(NC(=S)NC(=O)CC)n1 was read as TbPYK inhibitor 2.5%, LmPK inh 2.9%, Giardia FBPA inh-1 5.61µM*, RE007 growth inh 5.2%, Giardia growth inconclusive, Mammal cell tox -5.4%, Giardia FBPA inh-2 -1.5%, Rabbit aldolase 1.0% and GAPDH counter 4.2%.
Screening [O]=[Bi][O]C(=O)[O][Bi]=[O] returned TbPYK inhibitor 2.0%.
For Cc1ccccc1OCCn1ccnc1 the results were TbPYK inhibitor -5.2%, LmPK inh -1.5%, Giardia FBPA inh-1 inconclusive and RE007 growth inh 1.0%.
`C=CCn1c(SCC(=O)c2ccc(O)c(O)c2)nnc1-c1cccnc1` gave TbPYK inhibitor -7.0%, LmPK inh 9.0%, Giardia FBPA inh-1 15.8µM*, RE007 growth inh -13.2%, Giardia growth 26.8%[10.4 µM], Mammal cell tox 22.9%, Giardia FBPA inh-2 -25.0%, Rabbit aldolase -20.4% and GAPDH counter -3.9%.
`Cc1ccc(S(=O)(=O)N[C@H]2COC(=O)[C@@H](C)COC(=O)[C@H](C)NC(=O)C/C=C\[C@H]2C)cc1` gave Giardia FBPA inh-1 2.3%[12.9 µM].
For CC(=O)c1cccc(NC(=O)c2c(N3CCCC3=O)c3cc(F)ccc3n2C)c1 the results were TbPYK inhibitor 3.4%.
Screening CN(C)c1ccc(C(=S)N2CCN(Cc3ccccc3)CC2)cc1 returned TbPYK inhibitor inconclusive, LmPK inh 9.2%, Giardia FBPA inh-1 6.29µM*, RE007 growth inh 10.3%, Giardia growth -1.9%[38.3 µM], Mammal cell tox -8.1%, Giardia FBPA inh-2 -24.7%, Rabbit aldolase inconclusive and GAPDH counter inconclusive.
`Cc1cccc(S(=O)(=O)c2cn(Cc3ccccc3)c3cc(N4CCC(C)CC4)c(F)cc3c2=O)c1` gave TbPYK inhibitor -1.5%.
`CCOc1ccc(CNC(=O)c2ccc3c(Cl)c4c(nc3c2)CCCC4)cc1` gave TbPYK inhibitor -4.8%.
